# Results from the supplement of paper PMC8728848.
# Only a selection was taken, and the strongest signals are over-represented in it overall.
# What was measured:
# Test in all cases: glycan array binding signal (z-score within array); higher = stronger binding
# Conditions in all cases: glycan notation: IUPAC condensed, linker removed
# [1] = molecular target: Fuc(a1-2)Gal(b1-3)GlcNAc(b1-2)Man(a1-3)[Fuc(a1-2)Gal(b1-3)GlcNAc(b1-2)Man(a1-6)]Man(b1-4)GlcNAc(b1-4)[Fuc(a1-6)]GlcNAc
# In short: (§1)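 Glycan array binding is given as a within-array Z-score, which can be read as non-binding when negative. The arrays, 3228 of them, came from the Consortium for Functional Glycomics database and were retained only where the protein sequence was available. Z-scores were averaged across arrays of the same protein sequence at different concentrations or buffers and across linkers.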
# [2] = molecular target: Fuc(a1-2)Gal(b1-3)GlcNAc(b1-3)[Gal(b1-4)GlcNAc(b1-6)]Gal(b1-4)Glc
# In short: as §1
# [3] = molecular target: Fuc(a1-2)Gal(b1-4)GlcNAc(b1-3)GalNAc
# In short: as §1
# [4] = molecular target: Fuc(a1-2)Gal(b1-4)[Fuc(a1-3)]GlcNAc(b1-2)[Fuc(a1-2)Gal(b1-4)[Fuc(a1-3)]GlcNAc(b1-4)]Man(a1-3)[Fuc(a1-2)Gal(b1-4)[Fuc(a1-3)]GlcNAc(b1-2)Man(a1-6)]Man(b1-4)GlcNAc(b1-4)GlcNAc
# In short: as §1
# [5] = molecular target: Fuc(a1-2)[GalNAc(a1-3)]Gal(b1-4)Glc
# In short: as §1
# [6] = molecular target: Fuc(a1-2)[GalNAc(a1-3)]Gal(b1-4)[Fuc(a1-3)]GlcNAc(b1-3)GalNAc
# In short: as §1
# [7] = molecular target: Fuc(a1-3)[Gal(b1-4)]GlcNAc(b1-3)GalNAc
# In short: as §1
# [8] = molecular target: Gal(b1-3)GlcNAc(b1-3)Gal(b1-4)GlcNAc(b1-6)[Gal(b1-3)GlcNAc(b1-3)]Gal(b1-4)Glc
# In short: as §1
# [9] = molecular target: Gal(b1-4)GlcNAc(b1-6)Gal(b1-4)GlcNAc
# In short: as §1
# [10] = molecular target: GalNAc(b1-3)Gal
# In short: as §1
# [11] = molecular target: GalNAc(b1-4)Gal(b1-4)Glc
# In short: as §1
# [12] = molecular target: GalNAc(b1-6)GalNAc
# In short: as §1
# [13] = molecular target: GlcNAc(a1-4)Gal(b1-4)GlcNAc(b1-3)Gal(b1-4)[Fuc(a1-3)]GlcNAc(b1-3)Gal(b1-4)[Fuc(a1-3)]GlcNAc
# In short: as §1
# [14] = molecular target: GlcNAc(b1-3)Gal(b1-3)GalNAc
# In short: as §1
# [15] = molecular target: GlcNAc(b1-3)GalNAc
# In short: as §1
# [16] = molecular target: Kdn(a2-3)Gal(b1-4)Glc
# In short: as §1
# [17] = molecular target: Kdn(a2-6)Gal(b1-4)GlcNAc
# In short: as §1
# [18] = molecular target: Man(a1-2)Man(a1-2)Man(a1-6)[Man(a1-3)]Man
# In short: as §1
# [19] = molecular target: Man(a1-2)Man(a1-3)[Man(a1-2)Man(a1-6)]Man(a1-6)[Man(a1-2)Man(a1-2)Man(a1-3)]Man
# In short: as §1
# [20] = molecular target: Man(a1-2)Man(a1-3)[Man(a1-2)Man(a1-6)]Man(a1-6)[Man(a1-2)Man(a1-2)Man(a1-3)]Man(b1-4)GlcNAc(b1-4)GlcNAc
# In short: as §1
# [21] = molecular target: Man(a1-2)Man(a1-6)[Man(a1-3)]Man(a1-6)[Man(a1-2)Man(a1-2)Man(a1-3)]Man
# In short: as §1
# [22] = molecular target: Man(a1-2)Man(a1-6)[Man(a1-3)]Man(a1-6)[Man(a1-2)Man(a1-2)Man(a1-3)]Man(b1-4)GlcNAc(b1-4)GlcNAc
# In short: as §1
# [23] = molecular target: Man(a1-3)[Man(a1-6)]Man
# In short: as §1
# [24] = molecular target: Man(a1-3)[Man(a1-6)]Man(a1-6)[Man(a1-2)Man(a1-3)]Man(b1-4)GlcNAc(b1-4)GlcNAc
# In short: as §1
# [25] = molecular target: Man(a1-3)[Man(a1-6)]Man(a1-6)[Man(a1-3)]Man
# In short: as §1
# [26] = molecular target: Man(a1-3)[Man(a1-6)]Man(a1-6)[Man(a1-3)]Man(b1-4)GlcNAc(b1-4)GlcNAc
# In short: as §1
# [27] = molecular target: Neu5Ac(a2-3)Gal(b1-3)GalNAc(b1-3)Gal(a1-4)Gal(b1-4)Glc
# In short: as §1
# [28] = molecular target: Neu5Ac(a2-3)Gal(b1-3)GlcNAc
# In short: as §1
# [29] = molecular target: Neu5Ac(a2-3)Gal(b1-4)GlcNAc(b1-2)Man(a1-3)[GlcNAc(b1-2)Man(b1-4)GlcNAc(b1-2)Man(a1-6)]Man(b1-4)GlcNAc(b1-4)GlcNAc
# In short: as §1
# [30] = molecular target: Neu5Ac(a2-3)Gal(b1-4)GlcNAc(b1-6)[Neu5Ac(a2-3)Gal(b1-3)]GalNAc
# In short: as §1
# [31] = molecular target: Neu5Ac(a2-6)Gal(b1-4)GlcNAc(b1-2)Man(a1-3)Man(b1-4)GlcNAc(b1-4)GlcNAc
# In short: as §1
# [32] = molecular target: Neu5Ac(a2-6)GalNAc
# In short: as §1
# [33] = molecular target: Neu5Ac(a2-6)GalNAc(b1-4)GlcNAc
# In short: as §1
# [34] = molecular target: Neu5Ac(a2-8)Neu5Ac(a2-8)Neu5Ac
# In short: as §1
# [35] = molecular target: Neu5Ac(a2-8)Neu5Ac(a2-8)Neu5Ac(a2-8)Neu5Ac(a2-3)[GalNAc(b1-4)]Gal(b1-4)Glc
# In short: as §1
# [36] = molecular target: Neu5Ac(b2-6)Gal(b1-4)GlcNAc
# In short: as §1
# [37] = molecular target: Neu5Gc(a2-3)Gal(b1-4)GlcNAc
# In short: as §1
binder,measurement,setting,value
"RS2L (Ralstonia solanacearum), B5RXL5_RALSO (protein) MAQQGVFTLPANTSFGVTAFANAANTQTIQVLVDNVVKATFTGSGTSDKLLGSQVLNSGSGAIKIQVSVNGKPSDLVSNQTILANKLNFAMVGSEDGTDNDYNDGIAVLNWPLG",glycan array binding signal (z-score),[1],0.443
same,glycan array binding signal (z-score),[2],-0.211
same,glycan array binding signal (z-score),[3],-0.205
same,glycan array binding signal (z-score),[4],-0.175
same,glycan array binding signal (z-score),[5],-0.244
same,glycan array binding signal (z-score),[6],-0.233
same,glycan array binding signal (z-score),[7],-0.24
same,glycan array binding signal (z-score),[8],-0.246
same,glycan array binding signal (z-score),[9],-0.255
same,glycan array binding signal (z-score),[10],-0.243
same,glycan array binding signal (z-score),[11],-0.247
same,glycan array binding signal (z-score),[12],-0.243
same,glycan array binding signal (z-score),[13],-0.12
same,glycan array binding signal (z-score),[14],-0.245
same,glycan array binding signal (z-score),[15],-0.249
same,glycan array binding signal (z-score),[16],-0.242
same,glycan array binding signal (z-score),[17],-0.251
same,glycan array binding signal (z-score),[18],6.32
same,glycan array binding signal (z-score),[19],6.92
same,glycan array binding signal (z-score),[20],3.42
same,glycan array binding signal (z-score),[21],5.7
same,glycan array binding signal (z-score),[22],5.97
same,glycan array binding signal (z-score),[23],7.32
same,glycan array binding signal (z-score),[24],6.99
same,glycan array binding signal (z-score),[25],5.11
same,glycan array binding signal (z-score),[26],5.42
same,glycan array binding signal (z-score),[27],-0.25
same,glycan array binding signal (z-score),[28],-0.247
same,glycan array binding signal (z-score),[29],-0.245
same,glycan array binding signal (z-score),[30],-0.254
same,glycan array binding signal (z-score),[31],-0.245
same,glycan array binding signal (z-score),[32],-0.244
same,glycan array binding signal (z-score),[33],-0.242
same,glycan array binding signal (z-score),[34],-0.243
same,glycan array binding signal (z-score),[35],-0.22
same,glycan array binding signal (z-score),[36],-0.252
same,glycan array binding signal (z-score),[37],-0.242
